Hit rate of the full screen: of about 2,300 compounds, about 1,200 (52%) were called active. Roughly 34% stayed inconclusive and do not appear here. The call rests on the fitted dose curve; in most records, active means well fitted inhibition curve with a large enough effect; inconclusive means small, poorly fitted or top-dose-only effect, or effect the other way; inactive means no such curve, though single readings can be large or run the other way. So high a share suggests a set chosen from earlier hits. This is one part of the list.
Potency means the concentration at half of the fitted maximal effect.

This experiment in a line: Confirmation screen for delayed death inhibitors of the malarial parasite plastid, 48 hour incubation. Further: nearly all actives have a fitted effect of over 65% in size. The conditions noted are these: P. falciparum-infected erythrocytes, luciferase growth; series mostly up to 28.7 µM. The method in brief:
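Erythrocytes infected with luciferase-expressing P. falciparum (2% hematocrit, 0.1% parasitemia) incubated with compounds 48 hours at 37 C, 5% CO2, in RPMI/Albumax. Growth inhibition scored as reduced luminescence after detection reagent.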
As to `CC(C)C(=O)N1CCN(c2ccc(NC(=O)c3ccco3)cc2Cl)CC1`, the Potency is 7.94 µM (active).

On to `Fc1ccccc1N1CCN(c2ncnc3nc[nH]c23)CC1`, for which the Potency result was “inactive”.

For `Cc1ccccc1NC1=NCC(c2ccc([N+](=O)[O-])cc2)S1` (configuration not stated), the Potency is 11.2 µM (active).

On to `COc1ccc(N(CC(=O)NCCSCc2ccc(C)cc2)S(=O)(=O)c2ccccc2)cc1`, for which the Potency was 12.6 µM (active).

With `Nc1nc(CCl)nc(N(c2ccccc2)c2ccccc2)n1`, the Potency is 8.91 µM (active).

Regarding `CCCN1CCc2c(sc3nc(SCC)n(-c4ccc(OC)cc4)c(=O)c23)C1`, the Potency was 1.26 µM (active).

Regarding `COc1ccc(C2CC(c3cccs3)=NN2C(=O)CSc2nnc(N)s2)cc1OC` (configuration not stated), the Potency is 14.1 µM (active).

Consider `COc1cc(-c2ccc(Nc3ccccc3C(=O)O)c(OC)c2)ccc1Nc1ccccc1C(=O)O`, for which the Potency was 12.6 µM (active).

Turning to `O=C(c1cccs1)N1N=C(c2ccccc2)CC1c1ccccc1O` (configuration not stated), the Potency is 3.55 µM (active).

As to `O=C(CCl)Nc1ccc(S(=O)(=O)Nc2nccs2)cc1`, the Potency is 2.24 µM (active).

As to `C(=N\N(c1ccccc1)c1ccccc1)/c1ccccn1`, the Potency entry is “inactive”.

Take `Cc1c(OCC(=O)NCC(O)c2ccccc2)ccc2c3c(c(=O)oc12)CCC3` (configuration not stated): the Potency is 14.1 µM (active).

In the case of `Cc1sc(N/N=C/c2cccnc2)nc1-c1ccccc1`, the Potency was 12.6 µM (active).

With `COc1ccccc1NC(=S)NCc1cccs1`, the Potency entry was “inactive”.

Regarding `OC(c1ccccc1)(c1ccccc1)C1CCN(C(=S)NCCc2ccccc2)CC1`, the Potency is 11.2 µM (active).

Turning to `O=c1[nH]c(NCc2ccccc2)nc2c1CCC2`, the Potency result is “inactive”.

Consider `c1ccc(SCc2cn(C[C@H]3CC[C@@H]([C@@H]4CC[C@H](Cn5cc(CSc6ccccc6)nn5)O4)O3)nn2)cc1`, for which the Potency is 14.1 µM (active).

For `CO[C@@H]1[C@@H](OC2OC(C)C(OC3CC(C)(O)C(OC(=O)CC(C)C)C(C)O3)C(N(C)C)C2O)[C@@H](CC=O)C[C@@H](C)C(=O)/C=C\C2O[C@H]2C[C@@H](C)OC(=O)C[C@H]1OC(C)=O` (some centres not stated), the Potency was 7.08 µM (active).

In the case of `Cc1[nH]c2ccccc2c1/C=N/NC(=O)CNC(=O)Cc1ccccc1`, the Potency entry was “inactive”.

In the case of `COc1cc(/C=C2/CCC/C(=C\c3cc(O)c(OC)c(Cl)c3)C2=O)cc(Cl)c1O`, the Potency was 11.2 µM (active).

As for `C=C1c2c(Cl)ccc(O)c2C(O)=C2C(=O)[C@]3(O)C(O)=C(C(N)=O)C(=O)[C@@H](N(C)C)[C@@H]3[C@@H](O)C12` (some centres not stated), the Potency was 3.98 µM (active).

`Cn1ccc(=Nc2ccc(NC(=O)c3ccc(N=c4ccn(C)c5ccc([N+](=O)[O-])cc45)cc3)cc2)cc1`: the Potency was 0.199 µM (active).

With `Cc1nn(-c2ccccc2)c(C)c1/C=N/n1c(-c2ccccc2Br)n[nH]c1=S`, the Potency was 14.1 µM (active).

On to `Cc1oc(=O)c(NC(=O)c2ccc(Cl)cc2)cc1C(=O)c1ccccc1`, for which the Potency entry is “inactive”.

As to `O=C(Nc1ccc(N2CCCCC2)c(Cl)c1)c1cccnc1`, the Potency was 11.2 µM (active).

Take `COc1ccc2cc3[n+](cc2c1OC)CCc1cc2c(cc1-3)OCO2`: the Potency is 1.12 µM (active).

Turning to `COc1ccc(C2CC(=O)C3=C(C2)Nc2ccccc2NC3c2coc3ccccc3c2=O)cc1OC` (configuration not stated), the Potency is 1.26 µM (active).

As to `CCCCNC(=O)c1onc(CSc2cc(C)ccc2C)c1C(=O)O`, the Potency entry was “inactive”.

On to `Cc1ccc(N/N=C/c2ccncc2)cc1`, for which the Potency result is “inactive”.

As to `COc1ccc(Cl)cc1NC(=O)C(C)NC(c1ccccc1)c1ccccc1` (configuration not stated), the Potency was 8.91 µM (active).

On to `CCOc1ccc(S(=O)(=O)N2CCCC(C(=O)NC3CC3)C2)cc1Cl` (configuration not stated), for which the Potency is 12.6 µM (active).

For the compound `Cc1ccc(Cn2c(C)nc3c(c2=O)c2nc4ccccc4nc2n3Cc2ccco2)cc1`, the Potency is 7.08 µM (active).

With `CCC(CC)COC(=O)C1=C(C)NC(=O)NC1c1ccccc1Br` (configuration not stated), the Potency is 12.6 µM (active).

With `CC(C)C(=O)N1CCN(c2ccc(NC(=O)c3ccc([N+](=O)[O-])o3)cc2)CC1`, the Potency is 8.91 µM (active).

On to `S=c1[nH]nc(-c2cc(-c3ccccc3)n[nH]2)n1/N=C/C(Br)=C/c1ccccc1`, for which the Potency was 6.31 µM (active).

For the compound `O=C(COc1ccccc1)N1c2ccccc2Sc2ccccc21`, the Potency was 14.1 µM (active).

Turning to `CCN1C(=O)c2ccccc2Sc2ccc(C(=O)NCCCN3CCCCC3)cc21`, the Potency was 12.6 µM (active).

In the case of `Cc1cccc(NC(=O)[C@H](Cc2c[nH]c3ccccc23)NC(=O)[C@@H]2Cc3ccccc3CN2)c1`, the Potency was 10 µM (active).

As to `COc1ccc(CNCc2ccc3ccccc3c2)c(OC)c1`, the Potency was 11.2 µM (active).

In the case of `COC(=O)[C@H](Cc1ccccc1)N(C)S(=O)(=O)c1cccc(S(=O)(=O)N(C)[C@@H](Cc2ccccc2)C(=O)OC)c1`, the Potency was 12.6 µM (active).

In the case of `COc1ccc(C(C)=O)cc1CSc1nc2ccccc2c(=O)n1-c1ccccc1C`, the Potency was 7.08 µM (active).

Regarding `C=CCNC(=O)c1cnc2n(c1=O)CCS2`, the Potency result is “inactive”.

For the compound `CC(C)Cc1ccc(CN2CCCC(NC(=O)CCn3cnnn3)C2)cc1` (configuration not stated), the Potency result is “inactive”.

Consider `CCCN(CCC)S(=O)(=O)c1ccc(C(=O)NCc2ccco2)cc1`, for which the Potency was 12.6 µM (active).

Take `COC(=O)c1cc(NC(=O)CN2CCc3cc4c(cc3C2)OCCCO4)cc(C(=O)OC)c1`: the Potency is 12.6 µM (active).

For `O=C(C#Cc1ccccc1)Nc1cccc(F)c1`, the Potency was 7.94 µM (active).

In the case of `O=C(NC1CCCCC1)C(c1ccncc1)N(Cc1ccccc1)C(=O)c1ccc(-c2ccccc2)[nH]1` (configuration not stated), the Potency is 4.47 µM (active).

For the compound `COc1ccc(N(C)S(=O)(=O)c2cccc(C(=O)NCc3ccc(C)cc3)c2)cc1`, the Potency is 12.6 µM (active).

Consider `Cc1ccc(Cl)cc1Nc1nc(-c2sc(NC(=O)C(C)(C)C)nc2C)cs1`, for which the Potency is 5.01 µM (active).

For the compound `CCOc1ccc2c(c1)C(N(CCN1CCOCC1)C(=O)Nc1ccccc1)CC(C)(C)O2` (configuration not stated), the Potency is 12.6 µM (active).

For `Cc1[nH]c2ccccc2c(=O)c1C(=O)/C=C/c1ccccc1`, the Potency is 6.31 µM (active).

`O=C(O)c1cc(-c2ccc3ccccc3c2)nc2ccc(F)cc12`: the Potency entry is “inactive”.

For the compound `Cc1cccc(C)c1Nc1c(-c2ccc(N3CCOCC3)cc2)nc2ncccn12`, the Potency was 12.6 µM (active).

In the case of `O=C1c2cccc3cc([N+](=O)[O-])cc(c23)C(=O)N1CCN1CCCC1`, the Potency is 10 µM (active).

`CCOC(=O)C1(CCc2ccccc2)CCN(Cc2ccccn2)CC1`: the Potency is 4.47 µM (active).

Regarding `COc1ccc(/C=C/C(=O)c2ccc([N+](=O)[O-])o2)cc1OC`, the Potency was 11.2 µM (active).

In the case of `Cc1ccc(CN(Cc2ccccn2)C(=O)Nc2ccc(C)c(C)c2)cc1`, the Potency was 14.1 µM (active).
